Measurements taken from PubChem BioAssay (NCATS).
Results filed as inconclusive are left out. Calls of active or inactive are those of the source. Unless noted, calls follow the shape of the dose curve; as a rule, active = well fitted curve in the direction sought with a large enough effect; inconclusive = small, poorly fitted or top-dose-only effect, or another doubt; inactive = no such curve, though single readings can be large; an effect the other way counts as inactive or inconclusive.

How the values were obtained:
[1] = target: ATP-dependent 6-phosphofructokinase (Trypanosoma brucei brucei) (UniProt O15648); assay: qHTS Assay to Find Inhibitors of T. brucei phosphofructokinase: hit validation (AID 492961);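 also: luminescence reports ADP formed as PFK phosphorylates fructose-6-phosphate with ATP; % is scaled to controls: 0 for no effect and ±100 for the full control effect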
In short: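 Compounds titrated; %activity normalized to 0x and 1x enzyme controls, curve-fitted. Readout: ADP-Glo luminescence after 45 min room-temperature reaction of 1.25 nM PFK, 0.1 mM ATP, 0.5 mM F6P, pH 8.0.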

[2] = target: Ubiquitin carboxyl-terminal hydrolase 1 (Homo sapiens) (UniProt O94782); assay: Inhibitors of USP1/UAF1: Pilot qHTS (AID 504865);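 also: rhodamine fluorescence freed from ubiquitin-rhodamine substrate followed over time; top concentration of the series differs between compounds; % is scaled to controls: 0 for no effect and ±100 for the full control effect; nearly all actives have a fitted effect of over 35% in size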
In short: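 1nM USP1/UAF1 + cpd, 15 min RT; start w/ Ub-Rho 150nM final; kinetic FL 480/540 nm, 6 reads q60 s. Buffer 50mM HEPES pH 7.8, 0.5mM EDTA, 1mM TCEP, 0.01% Tween-20, 0.1 mg/ml BSA.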

[3] = target: Luciferin 4-monooxygenase (Photinus pyralis) (UniProt P08659); assay: Biochemical firefly luciferase enzyme assay for NPC (AID 624030);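 also: purified P. pyralis luciferase at 10 nM with luciferin and ATP substrate; 0% = DMSO and -100% = full luciferase inhibition by PTC124 control; nearly all actives have a fitted effect of over 70% in size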
In short: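 Purified P. pyralis luciferase at 10 nM in 50 mM Tris Acetate (final), luminescence read within 5 minutes of enzyme addition to compounds. Activity normalised to PTC124 versus DMSO; concentration-response curves classed by r2, magnitude and activity.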

[4] = S16 Schwann cell viability assay (CellTiter-Glo assay) (AID 624031);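 also: native untransfected S16 rat Schwann cells; cellular ATP luminescence as a viability measure; plate controls were DMSO-treated cells for no effect and cell-free wells for full effect; nearly all actives have a fitted effect of over 70% in size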
In short: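 Concentration-effect curves come from CellTiter-Glo luminescence of S16 rat Schwann cells after 24 h compound exposure. Each reading was normalized to DMSO wells (0%) and wells without cells, and curves were ranked by r2 and response magnitude.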

[5] = S16 Schwann cell PMP22 intronic element firefly luciferase assay (AID 624032);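 also: plate controls were DMSO for no effect and PTC124 positive control mean for full effect; nearly all actives have a fitted effect of over 30% in size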
In short: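 Rat S16 Schwann cells stably carrying firefly luciferase driven by a PMP22 intronic element, in 10% FBS, treated 24 h at 37 C. ONE-Glo luminescence normalized to PTC124 control and DMSO (0%); curves classed by r2, magnitude and activity.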

[6] = S16 Schwann cell PMP22 intronic element beta-lactamase assay (AID 624044; calls by dose curve;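 also: 0% = DMSO and -100% = potassium clavulanate positive control; nearly all actives have a fitted effect of over 15% in size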)
In short: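 Beta-lactamase reporter under a PMP22 intronic regulatory element in stable S16 rat Schwann cells; 24 h compound exposure. 460 nm blue signal normalized between DMSO (0%) and potassium clavulanate, with 535 nm FRET tracking viability; curves classed by r2 and response.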

[7] = system: Zika virus NS2B-NS3 protease; assay: Primary screen GU AMC qHTS for Zika virus inhibitors (AID 1347154);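 also: 0% = no-inhibitor control and -100% = no-enzyme control; nearly all actives have a fitted effect of over 70% in size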
In short: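 Unlinked Zika NS2B hydrophilic domain–NS3 protease complex at 25 nM in 10 mM Tris-HCl pH 8.0, 0.01% Tween 20, with an AMC peptide substrate. Fluorescence change (340/450 nm) over 15 min at room temperature, normalized to controls, fitted to 4-parameter Hill.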

[8] = Primary qHTS for small molecule stabilizers of the endoplasmic reticulum resident proteome: Secreted ER Calcium Modulated Protein (SERCaMP) assay (AID 1508630); also: % is scaled to controls: 0 for no effect and ±100 for the full control effect
In short: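 The SH-SY5Y reporter protocol was run at 3 concentrations up to 38.3 uM (primary) or 11 concentrations (follow-up): 16 h compound, 100 nM thapsigargin for 4 h, then extracellular luciferase luminescence.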

[9] = qHTS profiling for inhibitors of Plasmodium falciparum proliferation (AID 504749);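 also: 0% = DMSO vehicle and full inhibition = artemisinin control; nearly all actives have a fitted effect of over 60% in size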; conditions: P. falciparum in erythrocytes, SYBR Green DNA, 72 h; at 28.7 µM (top of the series); parasite line A
In short: (§1)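 SYBR Green fluorescence (ex 485 nm, em 535 nm) reports parasite DNA after 72 h compound exposure of infected red cells at 0.3% parasitemia, 2.5% hematocrit; signal normalized to 0.29 uM artemisinin and vehicle wells.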

3D7 = assay: as above; conditions: P. falciparum in erythrocytes, SYBR Green DNA, 72 h; series mostly up to 28.7 µM
In short: as §1

7G8 = assay: as above; conditions: P. falciparum in erythrocytes, SYBR Green DNA, 72 h; series mostly up to 28.7 µM
In short: as §1

AA1029 = assay: as above; conditions: P. falciparum in erythrocytes, SYBR Green DNA, 72 h; series mostly up to 28.7 µM
In short: as §1

AS120 = assay: as above; conditions: P. falciparum in erythrocytes, SYBR Green DNA, 72 h; series mostly up to 28.7 µM
In short: as §1

ATS189 = assay: as above; conditions: P. falciparum in erythrocytes, SYBR Green DNA, 72 h; series mostly up to 28.7 µM
In short: as §1

ATS95 = assay: as above; conditions: P. falciparum in erythrocytes, SYBR Green DNA, 72 h; series mostly up to 28.7 µM
In short: as §1

C2A = assay: as above; conditions: P. falciparum in erythrocytes, SYBR Green DNA, 72 h; series mostly up to 28.7 µM
In short: as §1

CP185 = assay: as above; conditions: P. falciparum in erythrocytes, SYBR Green DNA, 72 h; series mostly up to 28.7 µM
In short: as §1

CP191 = assay: as above; conditions: P. falciparum in erythrocytes, SYBR Green DNA, 72 h; series mostly up to 28.7 µM
In short: as §1

CP192 = assay: as above; conditions: P. falciparum in erythrocytes, SYBR Green DNA, 72 h; series mostly up to 28.7 µM
In short: as §1

CP194 = assay: as above; conditions: P. falciparum in erythrocytes, SYBR Green DNA, 72 h; series mostly up to 28.7 µM
In short: as §1

CP201 = assay: as above; conditions: P. falciparum in erythrocytes, SYBR Green DNA, 72 h; series mostly up to 28.7 µM
In short: as §1

CP203 = assay: as above; conditions: P. falciparum in erythrocytes, SYBR Green DNA, 72 h; series mostly up to 28.7 µM
In short: as §1

CP211 = assay: as above; conditions: P. falciparum in erythrocytes, SYBR Green DNA, 72 h; series mostly up to 28.7 µM
In short: as §1

CP215 = assay: as above; conditions: P. falciparum in erythrocytes, SYBR Green DNA, 72 h; series mostly up to 28.7 µM
In short: as §1

CP217 = assay: as above; conditions: P. falciparum in erythrocytes, SYBR Green DNA, 72 h; series mostly up to 28.7 µM
In short: as §1

CP237 = assay: as above; conditions: P. falciparum in erythrocytes, SYBR Green DNA, 72 h; series mostly up to 28.7 µM
In short: as §1

CP238 = assay: as above; conditions: P. falciparum in erythrocytes, SYBR Green DNA, 72 h; series mostly up to 28.7 µM
In short: as §1

CP247 = assay: as above; conditions: P. falciparum in erythrocytes, SYBR Green DNA, 72 h; series mostly up to 28.7 µM
In short: as §1

CP250 = assay: as above; conditions: P. falciparum in erythrocytes, SYBR Green DNA, 72 h; series mostly up to 28.7 µM
In short: as §1

CP252 = assay: as above; conditions: P. falciparum in erythrocytes, SYBR Green DNA, 72 h; series mostly up to 28.7 µM
In short: as §1

CP256 = assay: as above; conditions: P. falciparum in erythrocytes, SYBR Green DNA, 72 h; series mostly up to 28.7 µM
In short: as §1

CP260 = assay: as above; conditions: P. falciparum in erythrocytes, SYBR Green DNA, 72 h; series mostly up to 28.7 µM
In short: as §1

CP262 = assay: as above; conditions: P. falciparum in erythrocytes, SYBR Green DNA, 72 h; series mostly up to 28.7 µM
In short: as §1

CP265 = assay: as above; conditions: P. falciparum in erythrocytes, SYBR Green DNA, 72 h; series mostly up to 28.7 µM
In short: as §1

Luciferin 4-monooxygenase (Photinus pyralis), sequence (P08659 whole entry, looked up): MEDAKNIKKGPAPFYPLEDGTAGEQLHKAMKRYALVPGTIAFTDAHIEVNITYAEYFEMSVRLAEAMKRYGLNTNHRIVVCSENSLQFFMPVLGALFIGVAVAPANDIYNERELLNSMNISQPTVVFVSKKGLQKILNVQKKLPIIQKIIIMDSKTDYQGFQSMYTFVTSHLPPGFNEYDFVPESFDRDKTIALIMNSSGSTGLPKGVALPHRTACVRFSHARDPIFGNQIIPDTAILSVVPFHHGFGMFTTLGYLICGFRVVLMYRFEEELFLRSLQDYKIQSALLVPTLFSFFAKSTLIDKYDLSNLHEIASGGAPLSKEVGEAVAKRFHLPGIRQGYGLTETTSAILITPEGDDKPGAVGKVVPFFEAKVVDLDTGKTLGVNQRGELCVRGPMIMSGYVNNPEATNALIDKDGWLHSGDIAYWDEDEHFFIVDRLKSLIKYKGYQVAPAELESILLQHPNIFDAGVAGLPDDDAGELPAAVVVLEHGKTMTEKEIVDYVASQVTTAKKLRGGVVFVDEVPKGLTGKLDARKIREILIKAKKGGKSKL
ATP-dependent 6-phosphofructokinase (Trypanosoma brucei brucei), sequence (O15648 whole entry, looked up): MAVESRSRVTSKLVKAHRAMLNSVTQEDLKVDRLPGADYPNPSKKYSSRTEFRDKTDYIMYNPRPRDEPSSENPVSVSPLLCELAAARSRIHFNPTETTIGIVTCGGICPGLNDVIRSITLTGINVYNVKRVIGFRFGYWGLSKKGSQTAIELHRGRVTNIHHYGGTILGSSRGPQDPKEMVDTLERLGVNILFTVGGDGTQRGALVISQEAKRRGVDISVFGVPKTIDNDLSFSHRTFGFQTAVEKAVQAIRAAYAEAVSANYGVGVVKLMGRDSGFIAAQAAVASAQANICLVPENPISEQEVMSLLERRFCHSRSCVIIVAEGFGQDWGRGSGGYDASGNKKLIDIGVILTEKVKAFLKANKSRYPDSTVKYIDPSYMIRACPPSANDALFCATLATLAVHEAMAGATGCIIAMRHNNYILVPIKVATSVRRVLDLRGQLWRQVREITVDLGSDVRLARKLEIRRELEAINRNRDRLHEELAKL
Ubiquitin carboxyl-terminal hydrolase 1 (Homo sapiens), sequence (O94782 whole entry, looked up): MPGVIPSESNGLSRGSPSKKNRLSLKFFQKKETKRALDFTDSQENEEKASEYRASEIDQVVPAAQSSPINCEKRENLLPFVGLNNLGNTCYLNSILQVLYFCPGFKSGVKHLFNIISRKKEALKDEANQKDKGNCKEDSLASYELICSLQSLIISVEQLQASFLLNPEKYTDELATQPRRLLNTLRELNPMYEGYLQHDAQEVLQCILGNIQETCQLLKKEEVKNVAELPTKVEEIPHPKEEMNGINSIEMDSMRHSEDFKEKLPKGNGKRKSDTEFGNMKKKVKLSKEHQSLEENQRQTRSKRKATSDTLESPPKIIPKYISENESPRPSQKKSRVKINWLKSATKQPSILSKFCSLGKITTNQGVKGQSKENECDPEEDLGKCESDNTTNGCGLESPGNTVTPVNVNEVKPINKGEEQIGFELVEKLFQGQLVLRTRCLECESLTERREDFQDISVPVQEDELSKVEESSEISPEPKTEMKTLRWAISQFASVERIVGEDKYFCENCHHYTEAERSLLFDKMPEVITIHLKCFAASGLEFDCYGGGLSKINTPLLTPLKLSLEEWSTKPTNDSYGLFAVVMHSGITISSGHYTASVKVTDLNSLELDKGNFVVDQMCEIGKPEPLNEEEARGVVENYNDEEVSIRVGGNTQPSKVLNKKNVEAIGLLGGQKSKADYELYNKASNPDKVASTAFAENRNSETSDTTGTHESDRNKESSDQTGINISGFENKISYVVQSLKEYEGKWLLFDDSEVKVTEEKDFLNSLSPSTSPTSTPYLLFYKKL

CC(=O)[C@H]1CC[C@H]2C3CC=C4C[C@@H](O)CC[C@]4(C)C3CC[C@]12C (some centres undefined)
inactive: outcome [1] | Potency [2] | Potency [3] | outcome [4] | Potency [5] | Potency [6] | Potency [7] | Potency [8] | activity, negative = inhibition [9] -13% | Potency (3D7) | Potency (7G8) | Potency (AA1029) | Potency (AS120) | Potency (ATS189) | Potency (ATS95) | Potency (C2A) | Potency (CP185) | Potency (CP191) | Potency (CP192) | Potency (CP194) | Potency (CP201) | Potency (CP203) | Potency (CP211) | Potency (CP215) | Potency (CP217) | Potency (CP237) | Potency (CP238) | Potency (CP247) | Potency (CP250) | Potency (CP252) | Potency (CP256) | Potency (CP260) | Potency (CP262) | Potency (CP265)
